Where “and” joins values, the source holds several entries; their conditions need not be identical. Equal entries are not always repeated. About 37,000 (12%) of roughly 300,000 compounds were called active. The sample holds actives, similar compounds and a random draw of the others, so the mix is not that of the screen. No stated cut-off is given here; in the data, active means max response mostly above about 13% (no sharp cut-off); inactive means mostly below about 14%. Some structures have more than one record in an assay (separate samples or runs), and their calls can disagree.
test: Cycloheximide Counterscreen for Small Molecule Inhibitors of Shiga Toxin; details: cell reporter, cycloheximide protein synthesis inhibition counterscreen; stronger effect = higher value; further: read at 38.3 µM for the half of the compounds with a filed dose; 0% is about no effect

Structure (SMILES)	max response
Cc1ccc2c(N)c(C(=O)c3ccccc3)sc2n1	29% (active)
Cc1cc(Cl)c2oc(C(=O)N3CCC(O)(c4ccccc4)CC3)c(C)c2c1	4.04% (inactive)
CNC(=S)N/N=C/c1ccc(OCc2ccccc2)c(Br)c1	-5.52% (inactive)
CN(NS(=O)(=O)c1cccs1)c1ncc(C(F)(F)F)cc1Cl	-0.853% (inactive)
Cc1ccc2nc(Nc3ccccc3)cc(C)c2c1	51.1% (active)
Cc1nonc1C1CCCN1C(=O)c1cc(COc2cccc(C(F)(F)F)c2)on1 (configuration not stated)	27.6% (active)
NS(=O)(=O)c1ccc2nc(NC(=O)C3=COCCO3)sc2c1	31% (active)
O=S1(=O)CCN(Cc2ccccc2Cl)CC1	-2.05% (inactive)
CCc1nc2sc(C(=O)O)c(N)c2c2c1CCCC2	-1.77% (inactive)
O=C(Cc1cccs1)N1CCCC(c2nc(-c3ccc(S(=O)(=O)N4CCCC4)cc3)no2)C1 (configuration not stated)	-2.82% (inactive)
Fc1ccc(CSc2nnc(-c3cc4c(s3)-c3ccccc3CC4)o2)cc1	1.49% (inactive)
Cc1ccc2cc(CCNC(=O)c3ccc4c(c3)OCO4)c(=O)[nH]c2c1	-3.03% (inactive)
CN(C)c1ccc(C=C2C(=O)OC3(CCCC3)OC2=O)cc1	0.693% (inactive)
O=C(CCS(=O)(=O)c1ccc(Br)cc1)NCCc1ccc(Cl)cc1	-3.3% (inactive)
Cc1cc(OCCCCOc2ccc(C#N)cc2)ccc1[N+](=O)[O-]	-6.16% (inactive)
COc1ccc(NC(=O)CSc2nncc(=O)n2N)cc1OC	-3.35% (inactive)
COc1ccc(/C=C2\N=C3CCCN3C2=O)cc1	39.3% (active)
O=C(COC(=O)C1CC2C=CC1C2)Nc1ccccc1 (configuration not stated)	27.3% (active)
CC1(C)CCSC(/C=C/c2ccccc2)=N1	32.8% (active)
CS(=O)(=O)N(CC(=O)N1CCN(c2cccc(Cl)c2)CC1)c1ccccc1	-1.4% (inactive)
CNS(=O)(=O)c1cccc(C(=O)NC2CCCc3ccccc32)c1 (configuration not stated)	-2.97% (inactive)
CCN(CC)c1ccc(C(=O)OCC(=O)c2ccco2)cc1	7.36% (inactive)
CC(C)(C)c1nnc(NC(=O)C2c3ccccc3Oc3ccccc32)s1	-2.51% (inactive)

Structure (SMILES)	max response
FC(F)(F)c1nnc2sc(-c3ccco3)nn12	-1.25% (inactive)
Cc1ccc(C(=O)NCCN2CCOCC2)cc1C	0.531% (inactive)
COCCN1CCn2c(nc3cc(NS(C)(=O)=O)ccc32)C1	-4.53% (inactive)
O=C(c1ccc2c(c1)OCO2)N1CCNc2ccccc2C1	3.63% (inactive)
O=C(Nc1cccnc1)c1cc([N+](=O)[O-])ccc1Cl	-2.56% (inactive)
Cc1ccc(S(=O)(=O)N(C)CC(=O)NCCc2c[nH]c3ccccc23)cc1	0.209% (inactive)
CC(=O)Nc1ccc(NC(=O)[C@@H](NC(=O)c2cccc(C)c2)C(C)C)cc1	-5.14% (inactive)
CCN(CC)CCCNC(=O)c1ccc2c(=O)n(Cc3ccc4c(c3)OCO4)c(=S)[nH]c2c1	5.61% (inactive)
COc1ccc(C)cc1Nc1nc(C)nc2c1oc1ccccc12	-2.13% (inactive)
Cc1cccc(C(=O)N2CCN(S(=O)(=O)N3CCCCC3)CC2)c1	-2.15% (inactive)
COc1cc(Br)c(-c2sc(Nc3ccccc3)n[n+]2-c2ccccc2)cc1OC	1.49% (inactive)
Cc1ccccc1OCC(=O)NCC(=O)OCC(=O)c1ccc2ccccc2c1	1.31% (inactive)
S=c1[nH]nc(-c2ccco2)n1/N=C/c1ccc(Br)s1	1.13% (inactive)
COc1cc(OC)cc(-c2nnc(SCC(=O)Nc3ccc(C(=O)O)cc3)s2)c1	-1.06% (inactive)
O=C(O)CSCC(=O)Nc1cccc(C(F)(F)F)c1	-6.91% (inactive)
CC(CCn1cccn1)NC(=O)CCc1nnc(CCc2ccccc2)o1 (configuration not stated)	5.1% (inactive)
COc1cc(C(=O)NCc2nnc(SCC(=O)Nc3nc4ccc(C)cc4s3)o2)cc(OC)c1OC	4.75% (inactive)
COc1ccc(CC(=O)N/N=C(\C)c2ccccn2)cc1	-3.12% (inactive)
CCc1c(C)sc(NC(=O)c2cccs2)c1C(N)=O	63.8% (active)
COc1ccc(C2/C=C\CN(S(=O)(=O)c3cccs3)CC(=O)N2Cc2ccc(F)cc2)cc1 (configuration not stated)	8.73% (inactive) and 13.8% (active)
CCS(=O)(=O)Nc1cccc(-c2cc(-c3ccccc3)c3cc(C)ccc3n2)c1	-0.522% (inactive)
Cc1cc(CNC(=O)c2cccc([N+](=O)[O-])c2)c2ccccc2n1	18.3% (inactive)
Cn1c(-c2ccc(F)cc2)cnc1SCC(=O)NNC(=O)Cc1ccccc1	-0.376% (inactive)

Structure (SMILES)	max response
CCNC(=S)N1CCN(C(=O)c2ccco2)CC1	-0.408% (inactive)
C=CCOC(=O)C1=C(C)NC(C)=C(C(=O)OCC=C)C1c1cccs1	63.9% (active)
COc1ccc(N/C=C(\C2OC(=O)c3ccccc32)[N+](=O)[O-])cc1 (configuration not stated)	7.23% (inactive)
CN(C)c1ccnc(Nc2ccc(F)cc2)c1C#N	-1.37% (inactive)
Cc1c(OC(C)C(=O)NCC2CCC(C(=O)O)CC2)ccc2c1oc(=O)c1ccccc12 (configuration not stated)	-1.17% (inactive)
COc1ccc(N2C(=O)C3C(C2=O)C(C(=O)c2ccccc2)N2CCCC32)cc1 (configuration not stated)	2.35% (inactive)
O=C(O)c1ccc(/C=C2/SC(=S)N(c3cccc(C(F)(F)F)c3)C2=O)cc1	-7.16% (inactive)
Cc1noc(C)c1-c1ccc2ncnc(NCc3ccc4[nH]ccc4c3)c2c1	56.1% (active)
CCOC(=O)N1CCN(C(=S)Nc2ccc(C)cc2C)CC1	-5.54% (inactive)
CCOc1cc(NC(=O)Nc2ccccc2)c(OCC)cc1NC(=O)CC	-3.19% (inactive)
O=C(NCC(=O)N1CCC2(CC1)NCCc1[nH]cnc12)c1ccc(Br)cc1	1.26% (inactive)
NS(=O)(=O)c1ccc(N=Nc2c(O)[nH]c3ccc(Br)cc23)cc1	-3.08% (inactive)
COc1ccccc1N1CCN(C(=O)c2c(-c3c(Cl)cccc3Cl)noc2C)CC1	-1.33% (inactive)
O=C(Nc1ccc2ccccc2c1)Nc1ccc2snnc2c1	14.6% (inactive)
CC1CC(C)CN(CCOc2cccc3ccccc23)C1 (configuration not stated)	-3.88% (inactive)
CC(C)Sc1nnc([C@H](Cc2ccccc2)NC(=O)OC(C)(C)C)o1	-2% (inactive)
O=C(CCCN1CCc2[nH]c3ccc(F)cc3c2C1)c1ccc(F)cc1	-1.91% (inactive)
CCN(CC)CCN1C(=O)C(=O)/C(=C(/O)c2ccc(OC)c(OC)c2)C1c1ccccn1 (configuration not stated)	17.9% (active)
CC(C)n1c(=O)[nH]c2cc(C(=O)Nc3ccccc3)ccc21	-2.19% (inactive)
COC(=O)c1ccc(COC(=O)c2cnccn2)cc1	-1.89% (inactive)
C=C1/C(=C\C=C2\CCCC3(C)C2CCC3C(C)/C=C/C(O)C2CC2)CC(O)CC1O (configuration not stated)	-6.77% (inactive)
Cc1ccc(N2CCN(/N=C/c3cccs3)CC2)cc1	7.5% (inactive)
Cc1ccc2c(c1)N(CC(=O)N1CCCC(C)C1)C(=O)CO2 (configuration not stated)	-3.96% (inactive)

Structure (SMILES)	max response
CCOC(=O)c1csc(NC(=O)Nc2cccc(OC)c2)n1	15% (active)
Clc1nc(NC2CCCC2)nc(N2CCOCC2)n1	-1.13% (inactive)
Cc1ccc(NC(=O)Nc2ccc3oc(C)nc3c2)cc1	53.3% (active)
O=C(NC(Cc1ccc(O)cc1)C(=O)O)/C(=C/c1ccccc1)NC(=O)c1ccccc1 (configuration not stated)	18.4% (inactive)
Cn1c(=O)c2c(nc(NCCc3ccccc3)n2Cc2ccccc2)n(C)c1=O	-1.53% (inactive)
O=C(NNC(=S)NC(=O)c1cn(-c2ccccc2)nc1-c1ccccc1)c1ccncc1	2.78% (inactive)
CCn1cc(C(=O)N2CC(C)CC(C)C2)c(=O)c2cc(S(=O)(=O)N3CCCC3)ccc21 (configuration not stated)	-2.89% (inactive)
Cc1c(C2=CCN(S(=O)(=O)c3ccc(Cl)cc3)CC2)c2ccccc2n1C	-3.88% (inactive)
O=C(CN1CCN(c2ccccc2F)CC1)c1ccc2c(c1)OCO2	16.8% (active)
O=C(N/N=C1\CCSC1)c1cc(Cl)ccc1O	18.7% (active)
CC1CCC2(CC1)NC(=O)N(Cc1nnc(-c3cccs3)o1)C2=O (configuration not stated)	7.72% (inactive)
C=CCOc1ccc(C(=O)Nc2ccccc2C(=O)N2CCCC2)cc1	-1.61% (inactive)
COc1ccc(NC(=O)c2sccc2SCC#N)cc1	40% (active)
COc1cc(-c2nnn(CC(=O)NCc3ccccc3)n2)cc(OC)c1OC	-0.552% (inactive)
O=C1c2cccc3c([N+](=O)[O-])ccc(c23)C(=O)N1CC1CCCO1 (configuration not stated)	20% (inactive)
N#Cc1ccc(S(=O)(=O)NCC(=O)OCC(=O)NCCc2ccccc2)cc1	1.22% (inactive)
Cc1ccc(Cn2ccc(NC(=O)C3C4CCC(C4)C3C(=O)O)n2)cc1 (configuration not stated)	1.94% (inactive)
CCCC1=Nc2cc(C(=O)NCc3ccco3)ccc2Sc2ccccc21	12.1% (inactive)
COc1ccc(/C=N/NC(=O)CNC(=O)c2ccc(S(=O)(=O)N3CCCC3)cc2)c(OC)c1	-1.52% (inactive)
O=C(Nc1nc(-c2ccncc2)cs1)C1COc2ccccc2O1 (configuration not stated)	-3.21% (inactive)
COc1ccccc1C(=O)Oc1ccc(N2C(=O)CCC2=O)cc1	-4.08% (inactive)
CCSc1nsc(NC(=O)Nc2cccc(C(C)=O)c2)n1	47.8% (active)
COc1ccc(Cc2nnc(SC)[nH]c2=O)cc1	4.91% (inactive)

Source: PubChem BioAssay AID2314 (National Center for Advancing Translational Sciences (NCATS), 2010)
